Assay results from PubChem BioAssay (NCI).
Compounds without any hit were thinned out: in the full panel of roughly 83,000, 20% have a hit.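 Each cell line was grown in a 96-well plate and treated with one concentration of compound for 48 hours. Values below 10 were considered active.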 Values without a mark were called inactive. Calls of active or inactive are those of the source.

What was measured:
Assay in all cases: NCI-60 one-dose screen, 48 h (100 = growth as untreated, 0 = no growth, -100 = all killed)
Conditions in all cases: 10 µM unless noted
NCI-H23 lung = test system: NCI-H23 lung
NCI-H226 lung = test system: NCI-H226 lung
NCI-H322M lung = test system: NCI-H322M lung
HOP-62 NSCLC = test system: HOP-62 NSCLC
NCI-H460 lung = test system: NCI-H460 lung
HOP-92 NSCLC = test system: HOP-92 NSCLC
NCI-H522 lung = test system: NCI-H522 lung
A549/ATCC NSCLC = test system: A549/ATCC NSCLC
786-0 renal = test system: 786-0 renal
COLO 205 colon = test system: COLO 205 colon
DU-145 prostate = test system: DU-145 prostate
K-562 leukemia = test system: K-562 leukemia
MALME-3M melanoma = test system: MALME-3M melanoma
MDA-MB-231 breast = test system: MDA-MB-231 breast
RXF 393 renal = test system: RXF 393 renal
SF-268 CNS = test system: SF-268 CNS
SF-295 CNS = test system: SF-295 CNS
SF-539 CNS = test system: SF-539 CNS
UACC-257 melanoma = test system: UACC-257 melanoma
M14 melanoma = test system: M14 melanoma

Structure (SMILES) | growth (NCI-H23 lung) | growth (NCI-H226 lung) | growth (NCI-H322M lung) | growth (HOP-62 NSCLC) | growth (NCI-H460 lung) | growth (HOP-92 NSCLC) | growth (NCI-H522 lung) | growth (A549/ATCC NSCLC) | growth (786-0 renal) | growth (COLO 205 colon) | growth (DU-145 prostate) | growth (K-562 leukemia) | growth (MALME-3M melanoma) | growth (MDA-MB-231 breast) | growth (RXF 393 renal) | growth (SF-268 CNS) | growth (SF-295 CNS) | growth (SF-539 CNS) | growth (UACC-257 melanoma) | growth (M14 melanoma)
O=C([O][Hg][c]1ccccc1)c1ccccc1 | 1.89% (active) | 96.4% | 67.7% | -33.7% (active) | 11.7% | -61.3% (active) | -64.1% (active) | 76.2% | -93.8% (active) | -70% (active) | -35.7% (active) | -21.4% (active) | -4.96% (active) | -53.1% (active) | -72.4% (active) | -34.9% (active) | 56.8% | 19.4% | -30% (active) | -68.3% (active)
CC12CCC3C(CCC4Cc5[nH]c6ccccc6c5CC43C)C1CCC2O (stereo not given) | 49.3% | 41.3% | 43% | 62.8% | 5.72% (active) | 63.4% | 26.4% | 41.5% | 33.5% | 45% | -21.2% (active) | 5.1% (active) | 48.3% | 37.1% | -13.8% (active) | 47.5% | -10.7% (active) | 9.54% (active) | 74.1% | 20.6%
C=CCn1cc(C=C2C(=O)N(C)C(=O)N(C)C2=O)c2ccccc21 | 84.4% | -47.6% (active) | 87.8% | 97% | 56% | 91.2% | 105% | 107% | 101% | 116% | 108% | 108% | 97.4% | 88.4% | 89.9% | 97.8% | 66.4% | 102% | 94.4% | 88.9%
O=C(O)C1C(C(=O)O)C2(Cl)C(Cl)=C(Cl)C1(Cl)C2(Cl)Cl.[Hg] (stereo not given) | 90.7% | 106% | 107% | 103% | 98.8% | 127% | -50.2% (active) | 85% | 88% | 103% | 96.7% | 15.1% | 69.5% | 86.4% | 123% | 97.5% | 95.2% | 102% | 74.7% | 80.2%
O=C1C(Cl)=C(N2CCOCC2)C(=O)c2ccccc21 | 85.2% | 104% | 122% | 105% | 101% | -75.2% (active) | 75.1% | 101% | 111% | 106% | 114% | -36.7% (active) | 48.2% | 84.2% | 129% | 87.6% | 92.9% | 117% | 54.4% | 105%
O=[N+]([O-])c1cc(I)cc([N+](=O)[O-])c1 | 95.9% | 115% | 111% | 133% | 111% | 131% | 85.5% | 99.5% | 112% | 111% | 105% | 97.9% | 101% | 95.7% | 111% | 94.2% | 110% | 101% | 98% | 98.8%
CCN1C(=O)C(=C/C=C/c2ccccc2)C(=O)N(CC)C1=O | 95.5% | 94.5% | 104% | 97.8% | 77.8% | 116% | 73.3% | 101% | 106% | 93.8% | 76.4% | 79.4% | 82.5% | 86.4% | 109% | 72.5% | 105% | 109% | 93.9% | 82.5%
Clc1cc(N2CC2)nc(N2CC2)n1 | 56% | 81.4% | 103% | 63.9% | 23.6% | 68.4% | 67.2% | 62.3% | 76.1% | 81.3% | 52.5% | 69% | 89.7% | 88.1% | 78% | 59.3% | 40.7% | 43.8% | 76.7% | 57.4%
COc1ccc(C(O)(C(=O)O)c2ccc(OC)cc2)cc1 | 89.8% | 116% | 102% | 91% | 97.2% | 95.1% | 62% | 71.6% | 94.8% | 102% | 104% | 87.8% | 105% | 85.7% | 109% | 95.3% | 87.1% | 86.8% | 90.6% | 86.2%
C=CC[n+]1ccc(-c2cc[n+](CC=C)cc2)cc1 | 78.8% | 99% | 95.7% | 83.7% | 91.9% | 111% | 19.7% | 71.9% | 109% | 9.91% (active) | 107% | 99.4% | 34.1% | 120% | 99.8% | 102% | 101% | 101% | 96.9% | 109%
CCC1CC(O)c2c(O)c3c(c(O)c2C1O)C(=O)c1cccc(O)c1C3=O (stereo not given) (tested in a mixture with another compound) | -75.9% (active) | -9.01% (active) | -16.4% (active) | -62.2% (active) | -53.6% (active) | -29.3% (active) | -47.9% (active) | -23.2% (active) | -31% (active) | -46.4% (active) | -1.28% (active) | -44.1% (active) | -92.3% (active) | -18.8% (active) | -27% (active) | -24% (active) | -24% (active) | -64.5% (active) | -25.3% (active) | -97.1% (active)
CC(=O)OC1CCC2C3CCC4=C/C(=N/OC(=O)c5ccc(N(CCCl)CCCl)cc5)CCC4(C)C3CC(C)C12 (stereo not given) | 69.7% | 94% | 91.7% | 78.6% | -4.94% (active) | 92.5% | 79.2% | 56.6% | 87% | 83.7% | 79.6% | 18.2% | 76.3% | 78.5% | 67.9% | 62.9% | 81.5% | 75.6% | 105% | 89.6%
O=C([O][Hg][CH2]C1OCCOC1[CH2][Hg][O]C(=O)c1ccccc1)c1ccccc1 (stereo not given) | 46.7% | 118% | 116% | 98.6% | 117% | -88.3% (active) | -64.1% (active) | 101% | 79.4% | -64.7% (active) | 90.1% | -36% (active) | -98.3% (active) | 93.2% | -90.1% (active) | 114% | 112% | 79.8% | -96.4% (active) | 73.3%
NC(N)=N/N=C\c1c[nH]c2ccc(Br)cc12 | 86.3% | 69.2% | 87.9% | 83.5% | 102% | 37.9% | 81% | 92.5% | 78.6% | 84.5% | 96.2% | 74.6% | 76.8% | 101% | 99% | 64.6% | 79.9% | 84% | 69.3% | 94.1%
COc1ccc(/C=C\c2cc(OC)c(OC)c(OC)c2)c(NS(=O)(=O)c2ccc(Cl)cc2)c1O | 21.8% | 18.4% | 40.8% | 49.8% | 8.23% (active) | 48.3% | -36% (active) | 16.7% | 25.5% | 20.9% | -13.3% (active) | 9.26% (active) | 58% | 8.54% (active) | 37.2% | 16.2% | 0.936% (active) | 2.9% (active) | 39.1% | 12.8%
